We go through 5 molecules from the supplement of paper PMC10477191.

SMILES strings stand for the structures. ± gives the standard deviation of the averaged measurements.

The test system of this assay is Drosophila virilis antennal basiconic sensillum AB5. In words: odor-evoked OSN spike response (post minus pre-stimulus); higher = stronger neuronal excitation. The following applies: odor dilution: 10^-4. The procedure: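 Single sensillum recordings from antennal basiconic sensilla of D. virilis. A 500 ms pulse of odorant (10^-4 in mineral oil or DMSO) was delivered; the response is the change in spike frequency between the 1 s pre- and post-stimulus windows (spikes/s).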
Turning to `COC(=O)c1ccccc1` [methyl benzoate], the “odor-evoked OSN spike response” value amounted to 49.2 ± 8.7 spikes/s.

With `CC(=O)OC/C=C(\C)CCC=C(C)C` [geranyl acetate], the “odor-evoked OSN spike response” value stood at 81 ± 11 spikes/s.

Consider `CC(=O)c1ccccc1` [Acetophenone], for which the “odor-evoked OSN spike response” value is 65.7 ± 8.1 spikes/s.

`CCCCCOC(C)=O` [pentyl acetate]: the “odor-evoked OSN spike response” value was 65.7 ± 11 spikes/s.

In the case of `COc1cccc(OC)c1O` [Phenol, 2,6-dimethoxy- (powder)], the “odor-evoked OSN spike response” value is 54 ± 20 spikes/s.
